The panel holds about 79,000 compounds, 15% with a hit somewhere; the sample as a whole holds those more often. Unmarked numbers belong to inactive results. Activity calls are given as the source filed them. No stated cut-off is given here; in the data, active means growth inhibition above about 70%; inactive means the rest.
How the values were obtained:
[1] = NCI Yeast Anticancer Drug Screen. Data for the rad52 strain (AID 147);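 further: 0% = growth of vehicle-treated control cultures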; details: S. cerevisiae rad52 mutant growth inhibition, stronger effect = higher value
Outline: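 Here a repair-compromised yeast strain receives each compound; its growth is then quantified and normalised to vehicle-only controls.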

[2] = NCI Yeast Anticancer Drug Screen. Data for the wt1 strain (AID 149);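 further: 0% = growth of vehicle-treated wt1 cultures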; details: S. cerevisiae wt1 strain (SPY 50644) growth inhibition, stronger effect = higher value
Outline: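 wt1 yeast, compound-treated; % growth inhibition vs vehicle control.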

[3] = NCI Yeast Anticancer Drug Screen. Data for the rad50EPP+ strain (AID 151);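 further: 0% = growth of vehicle-treated control cultures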; details: S. cerevisiae rad50 mutant strain, stronger effect = higher value
Outline: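 Read-out is yeast growth inhibition relative to vehicle; cells used were the rad50EPP+ strain.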

[4] = NCI Yeast Anticancer Drug Screen. Data for the mgt1 strain (AID 153); details: S. cerevisiae mgt1 mutant growth inhibition, stronger effect = higher value
Outline: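 Measured: inhibition of mgt1 yeast growth by compound, normalized to vehicle-treated cultures.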

[5] = NCI Yeast Anticancer Drug Screen. Data for the rad50 strain (AID 155);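 further: 0% = growth of vehicle-only cultures of the same strain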; details: S. cerevisiae rad50 strain growth inhibition, stronger effect = higher value
Outline: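 Genetically altered yeast (DNA repair pathway); compound treatment; growth inhibition vs vehicle ctrl.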

[6] = NCI Yeast Anticancer Drug Screen. Data for the mec2-1 strain (AID 157); details: S. cerevisiae mec2-1 strain, stronger effect = higher value
Outline: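 Using mec2-1 yeast: add compound, measure growth, express inhibition versus vehicle-treated cultures.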

[7] = NCI Yeast Anticancer Drug Screen. Data for the rad14 strain (AID 159);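 further: 0% = growth of vehicle-treated control cultures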; details: S. cerevisiae rad14 strain growth inhibition, stronger effect = higher value
Outline: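 Test compounds were applied to a repair-deficient yeast strain. Its growth was then compared with that of cultures given vehicle alone, and inhibition was expressed relative to those controls.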

[8] = NCI Yeast Anticancer Drug Screen. Data for the sgs1 mgt1 strain (AID 161);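 further: 0% = growth of cultures given vehicle only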; details: S. cerevisiae sgs1 mgt1 strain, stronger effect = higher value
Outline: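 Yeast cells carrying a defined DNA-repair defect were exposed to test compounds. Growth inhibition was measured relative to vehicle-treated controls.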

[9] = NCI Yeast Anticancer Drug Screen. Data for the CLN2oe strain (AID 163);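 further: 0% = growth of vehicle-only control cultures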; details: S. cerevisiae CLN2oe strain, stronger effect = higher value
Outline: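 Whole-cell yeast growth assay. A strain engineered for altered cell-cycle control received compound, and inhibition relative to vehicle-treated cultures was recorded.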

[10] = NCI Yeast Anticancer Drug Screen. Data for the cln2 rad14 strain (AID 165);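 further: 0% = growth equal to vehicle treated cultures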; details: S. cerevisiae cln2 rad14 strain, stronger effect = higher value
Outline: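 Yeast strain cln2 rad14, bearing defects in cell cycle control and DNA repair, serves as the test system; values reflect growth inhibition compared with vehicle.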

[11] = NCI Yeast Anticancer Drug Screen. Data for the bub3 strain (AID 167); details: S. cerevisiae bub3 mutant strain, stronger effect = higher value
Outline: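 Yeast carrying a defined mutation is treated with each compound, and growth is compared with that of vehicle-exposed cells to give inhibition.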

[12] = NCI Yeast Anticancer Drug Screen. Data for the wt2 strain (AID 169);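 further: 0% = growth of vehicle-treated yeast cultures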; details: S. cerevisiae wt2 strain growth inhibition, stronger effect = higher value
Outline: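 Treated yeast vs. vehicle-treated yeast: growth inhibition determined.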

[13] = NCI Yeast Anticancer Drug Screen. Data for the sgs1 strain (AID 173);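 further: 0% = growth of vehicle-only control cultures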; details: S. cerevisiae sgs1 mutant, stronger effect = higher value
Outline: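 A genetically defined yeast mutant is incubated with the test compound, and its growth is compared to that of the same strain given vehicle.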

[14] = NCI Yeast Anticancer Drug Screen. Data for the mlh1 rad18 strain (AID 175); details: S. cerevisiae mlh1 rad18 strain growth inhibition, stronger effect = higher value
Outline: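 Steps: expose repair-defective yeast to compound; measure growth; express inhibition against vehicle-treated controls.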

[15] = NCI Yeast Anticancer Drug Screen. Data for the rad18 strain (AID 177); details: S. cerevisiae rad18 mutant growth inhibition, stronger effect = higher value
Outline: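 Measured value is growth inhibition of a yeast strain bearing a DNA repair alteration, referenced to vehicle-treated cells.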

[16] = at 5.0 µM (retest, dose inferred, filed as 0.5)
[17] = at 50.0 µM (retest, dose inferred, filed as 5.0)

CCOc1ccc2nc3ccccc3c(N)c2c1
growth inhibition ([1]; at 1.2 µM): 13% | growth inhibition ([1]; at 3.7 µM): 22% | growth inhibition ([1]; at 11.0 µM): 60% | growth inhibition ([1]; at 33.0 µM): 91% (active) | growth inhibition ([1]; at 100.0 µM): 97% (active) | growth inhibition ([2]; at 1.2 µM): 7% | growth inhibition ([2]; at 3.7 µM): 13% | growth inhibition ([2]; at 11.0 µM): 37% | growth inhibition ([2]; at 33.0 µM): 83% (active) | growth inhibition ([2]; at 100.0 µM): 94% (active) | growth inhibition ([3]; at 1.2 µM): 2% | growth inhibition ([3]; at 3.7 µM): 4% | growth inhibition ([3]; at 11.0 µM): 21% | growth inhibition ([3]; at 33.0 µM): 59% | growth inhibition ([3]; at 100.0 µM): 90% (active) | growth inhibition ([4]; at 1.2 µM): 0% | growth inhibition ([4]; at 3.7 µM): 9% | growth inhibition ([4]; at 11.0 µM): 35% | growth inhibition ([4]; at 33.0 µM): 83% (active) | growth inhibition ([4]; at 100.0 µM): 94% (active) | growth inhibition ([5]; at 1.2 µM): 7% | growth inhibition ([5]; at 3.7 µM): 21% | growth inhibition [5, 16]: 0% | growth inhibition ([5]; at 11.0 µM): 50% | growth inhibition ([5]; at 33.0 µM): 89% (active) | growth inhibition [5, 17]: 81% (active) | growth inhibition ([5]; at 50.0 µM): 91.2% (active) | growth inhibition ([5]; at 100.0 µM): 97% (active) | growth inhibition ([6]; at 1.2 µM): 5% | growth inhibition ([6]; at 3.7 µM): 4% | growth inhibition [6, 16]: 21% | growth inhibition ([6]; at 11.0 µM): 19% | growth inhibition ([6]; at 33.0 µM): 80% (active) | growth inhibition [6, 17]: 82% (active) | growth inhibition ([6]; at 50.0 µM): 83.7% (active) | growth inhibition ([6]; at 100.0 µM): 97% (active) | growth inhibition ([7]; at 1.2 µM): 4% | growth inhibition ([7]; at 3.7 µM): 23% | growth inhibition ([7]; at 11.0 µM): 50% | growth inhibition ([7]; at 33.0 µM): 87% (active) | growth inhibition ([7]; at 100.0 µM): 92% (active) | growth inhibition [8, 16]: 32% | growth inhibition [8, 17]: 86% (active) | growth inhibition ([8]; at 50.0 µM): 81.2% (active) | growth inhibition ([9]; at 1.2 µM): 7% | growth inhibition ([9]; at 3.7 µM): 16% | growth inhibition ([9]; at 11.0 µM): 33% | growth inhibition ([9]; at 33.0 µM): 68% | growth inhibition ([9]; at 100.0 µM): 92% (active) | growth inhibition [10, 16]: 46% | growth inhibition [10, 17]: 84% (active) | growth inhibition ([10]; at 50.0 µM): 86.2% (active) | growth inhibition ([11]; at 1.2 µM): -20% | growth inhibition ([11]; at 3.7 µM): -2% | growth inhibition [11, 16]: 14% | growth inhibition ([11]; at 11.0 µM): 16% | growth inhibition ([11]; at 33.0 µM): 78% (active) | growth inhibition [11, 17]: 84% (active) | growth inhibition ([11]; at 50.0 µM): 87.1% (active) | growth inhibition ([11]; at 100.0 µM): 90% (active) | growth inhibition ([12]; at 1.2 µM): 7% | growth inhibition ([12]; at 3.7 µM): 18% | growth inhibition ([12]; at 11.0 µM): 49% | growth inhibition ([12]; at 33.0 µM): 89% (active) | growth inhibition ([12]; at 100.0 µM): 98% (active) | growth inhibition ([13]; at 1.2 µM): 10% | growth inhibition ([13]; at 3.7 µM): 24% | growth inhibition ([13]; at 11.0 µM): 51% | growth inhibition ([13]; at 33.0 µM): 88% (active) | growth inhibition ([13]; at 100.0 µM): 97% (active) | growth inhibition [14, 16]: 10% | growth inhibition [14, 17]: 82% (active) | growth inhibition ([14]; at 50.0 µM): 89.5% (active) | growth inhibition ([15]; at 1.2 µM): 4% | growth inhibition ([15]; at 3.7 µM): 8% | growth inhibition ([15]; at 11.0 µM): 30% | growth inhibition ([15]; at 33.0 µM): 83% (active) | growth inhibition ([15]; at 100.0 µM): 97% (active)

Reference: PubChem BioAssay (NCI)
